Hits are enriched below; roughly 2.2% of the tested compounds scored in any of these assays.
BaF3 tox: counter-screen for JAK2V617F inhibitors: parental Ba/F3 viability inhibitors | CellTiter-Glo ATP luminescence | inhibition, % at 5.6 µM | actives 1.1% (n = 220,000) | AID 1486;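 active = inhibition above a per-campaign cutoff, the mean inhibition of all tested compounds plus 3 SD, cut at about 27% in these data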;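 note: 0% = DMSO wells and 100% = JAK Inhibitor I control wells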
KLF5 inhibitor: kruppel-like factor 5 inhibition. DLD-1 KLF5 promoter-luciferase reporter, luminescence. actives 0.23% (n = 290,000). AID 1700. inhibition, % at 5 µM;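 active = inhibition above a per-plate limit of that plate's mean compound inhibition plus 3 SD, cut at about 60% in these data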;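 note: 0% = DMSO wells and 100% = LY294002 at 200 µM; higher means less KLF5 promoter-driven luciferase light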
Ba/F3 V617F tox: lowers viability of Ba/F3 cells expressing EpoR and JAK2V617F. actives 1.1% (n = 220,000). AID 1446. ATP luminescence. inhibition, % at 5.6 µM;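 active = inhibition above the campaign mean plus 3 SD over all tested compounds, cut at about 24% in these data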;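 note: cytokine-independent growth of Ba/F3 cells driven by EpoR plus mutant JAK2; 0% = DMSO-treated cells and 100% = JAK inhibitor I control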
IEC-6 tox: counter-screen for KLF5 inhibitors: cytotoxicity in IEC-6 cells; IEC-6 cytotoxicity, luminescence viability; inhibition, % at 5 µM; AID 1825; actives 0.78% (n = 290,000);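 note: 0% = plate median of test compound wells and 100% = cytotoxic reference compound wells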
APP transl inh: APP translation inhibition; SH-SY5Y APP 5'UTR-luciferase reporter, luminescence; inhibition, % at 2 µM; actives 0.82% (n = 190,000); AID 1285;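 active = inhibition above a set limit, derived from the sample mean plus 3 SD, cut at about 45% in these data; inconclusive = one replicate passes the limit while the other fails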
aSyn 5UTR inh: 5' untranslated region of α-synuclein, MLPCN primary screen; alpha-synuclein 5'UTR reporter, inhibitor activity; actives 0.82% (n = 300,000); inhibition, % (tested at 7.5 µM); AID 1813; in the data active = inhibition above about 60%; inconclusive = no clear call, values can overlap the other calls;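 note: H4 neuroglioblastoma cells stably carrying SNCA 5'UTR luciferase fusion; 0% = DMSO wells and 100% = positive control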
IEC-6 cytotox cf: confirmation of cytotoxic compounds in rat IEC-6 intestinal epithelial cells. shares compounds with IEC-6 tox. actives 63% (n = 1,900). inhibition, % at 5 µM. IEC-6 rat intestinal epithelial viability, luminescence;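 note: 0% = vehicle and 100% = reference cytotoxic drug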
The depositor's hits bear a star; ? = inconclusive; nt = no result given. Cut-off read from the data, not from the text of the source, unless noted: active = inhibition above about 22%; inactive = the rest.

SMILES	BaF3 tox	KLF5 inhibitor	Ba/F3 V617F tox	IEC-6 tox	APP transl inh	aSyn 5UTR inh	IEC-6 cytotox cf
Cc1ccc(C(C(=O)NC2CCCCC2)N(Cc2cccnc2)C(=O)c2csnn2)cc1 (stereo unspecified)	nt	-10	nt	-6	nt	-16	nt
COc1cccc(CN2CCNC(=O)C2CC(=O)N(C)CC2CCOCC2)c1 (stereo unspecified)	nt	-31	nt	-4	nt	-5	nt
CC(=O)c1cnc2c(-c3ccccc3)c(-c3ccccc3)nn2c1C	nt	-25	nt	4	nt	18	nt
O=C(Nc1ccc(S(=O)(=O)N2CCOCC2)cc1)c1ccc([N+](=O)[O-])s1	nt	nt	nt	nt	nt	-43	nt
COc1ccc(NS(=O)(=O)c2cc(-c3cnc(C4CC4)o3)ccc2C)cc1	nt	41	nt	81*	nt	82*	74*
COc1ccc(C=O)cc1OS(=O)(=O)c1ccc(NC(C)=O)cc1	2	26	2	10	-2	17	nt
O=C(Nc1ccc2ccccc2n1)c1ccccc1Br	nt	-152	nt	3	nt	-146	nt
Cc1ccc2oc(-c3cccc(NC(=O)C4CCCO4)c3)nc2c1 (stereo unspecified)	5	-133	2	3	-56	-181	nt
O=[N+]([O-])c1cc(Br)c(Nc2ccccc2)c([N+](=O)[O-])c1	nt	37	nt	22*	nt	33	0
Cc1ccc(/C=N/NC(=O)c2cccnc2)o1	2	-36	-1	3	11	-6	nt
CC(/C=C/c1ccccc1)=N\NC(=O)c1cc(C)nc2ccccc12	52*	40	33*	40*	nt	-29	5
COCCCNC(=O)Cc1c(C)c2c(cc(C)c3c(C(C)(C)C)coc32)oc1=O	nt	61	nt	84*	nt	28	59*
Cc1ccc2[nH]c3c(c2c1)CCCC3NC(=O)CCl (stereo unspecified)	nt	43	nt	56*	nt	15	60*
COc1ccccc1CNC(=O)c1ccc(OC(F)F)c(OC)c1	0	0	0	35*	-16	4	2
O=C(N/N=C/c1cc(Br)c(O)c(Br)c1O)c1ccc2c(c1)OCCO2	nt	-20	nt	12	nt	39	nt
CCCCCCn1ccc(=N)cc1	69*	6	92*	28*	2	13	26*
CCOc1cc(/C=N/Nc2cc(C)nc(-n3nc(C)cc3C)n2)ccc1O	-1	4	-1	54*	nt	68*	16
CCc1cc(C(=O)NC2CCCc3c2cnn3-c2cccc(C)c2C)n(C)n1 (stereo unspecified)	nt	1	nt	31*	nt	42	25*
COc1ccc2[nH]c3c(=O)n(Cc4ccc(C(=O)N5CCCC5)cc4)c(=S)[nH]c3c2c1	0	-11	4	1	5	-52	nt
N=c1ccn2c(n1)OC1C(O)C(CO)OC12 (stereo unspecified)	80*	24	75*	92*	nt	112*	72*
CCCCC(=O)Nc1ccc(C(=O)OC2CCCCC2)cc1	10	-30	3	24*	-13	-11	18
O=C(CC1C(=O)NCCN1Cc1cccc(F)c1)NCCCCCN1CCOCC1 (stereo unspecified)	nt	-42	nt	2	nt	-9	nt
Oc1ccc(Oc2ccc(Oc3ccc(O)cc3)cc2)cc1	nt	-20	nt	42*	nt	16	-8
O=C(CN1C(=O)NC2(CCOc3ccccc32)C1=O)c1ccc[nH]1 (stereo unspecified)	nt	nt	nt	nt	nt	11	nt
O=C(c1cc(=O)[nH]c2ccccc12)N1CCN(c2ccccc2)CC1	2	-5	-4	-3	nt	3	nt
SMILES	BaF3 tox	KLF5 inhibitor	Ba/F3 V617F tox	IEC-6 tox	APP transl inh	aSyn 5UTR inh	IEC-6 cytotox cf
OC(COCc1ccco1)CN1CCN(C(c2ccccc2)c2ccccc2)CC1 (stereo unspecified)	4	-31	2	7	-17	3	nt
O=C(NCC(c1cccs1)N1CCOCC1)c1ccc(Cl)s1 (stereo unspecified)	69*	38	74*	72*	61*	7	49*
CCc1c(C)nc2ncnn2c1NCCc1ccc(OC)cc1	57*	17	63*	24*	20	31	24*
CN(C)c1ccc(N=C/C=C2\N(C)c3ccccc3C2(C)C)cc1	11	-116	2	3	-143	-114	nt
COc1cccc(NC(=O)CCNC(=O)N2CC(=O)Nc3ccccc32)c1	nt	-6	nt	-2	nt	-22	nt
Cc1cccc(C)c1Nc1nc2ccccc2o1	0	18	-4	-4	0	8	nt
C/C(=N\NC(=O)c1ccccc1Cl)c1ccccn1	nt	36	nt	41*	nt	82*	66*
Cc1nnc(N/N=C\c2ccc(-c3ccccc3[N+](=O)[O-])o2)n1N	11	-85	2	58*	0	-75	-5
Cc1nc2cc(-c3ccc(Br)cc3)[nH]n2c(=O)c1Cl	nt	-75	nt	30*	nt	-74	13
O=S(=O)(Nc1cccc2cccnc12)c1ccccc1	nt	10	nt	102*	nt	29	98*
CCOC(=O)c1[nH]c(C)c(C(=O)Nc2cc(OC)ccc2OC)c1C	75*	60	75*	86*	91*	36	61*
COc1ccc(/C=C2\CCc3ccccc3C2=O)cc1O	nt	3	nt	28*	nt	14	3
CC[n+]1c(/C=C/N(C)c2ccccc2)n(-c2ccccc2)c2ccc(-c3nc4ccccc4s3)cc21	nt	29	nt	58*	nt	120*	12
Cn1c(=O)[nH]c(=O)c2c1nc([N+](=O)[O-])n2Cc1ccccc1	77*	-3	95*	38*	nt	-42	10
Fc1ccccc1CNc1ncnc2sccc12	nt	4	nt	16	nt	4	nt
CCN(CC)c1ccc(/C=C/c2ccc3ccc(OC)cc3[n+]2CC)cc1	nt	22	nt	48*	nt	-87	31*
CC(=O)Nc1ccc(NC(=S)NC(=O)/C=C/c2ccc(Cl)cc2)cc1	-1	8	-3	1	8	-75	nt
N/C(=N\OC(=O)c1ccc(Cl)cc1[N+](=O)[O-])c1ccccn1	nt	-111	nt	7	nt	-165	nt
COc1c(F)c(F)c(C(=O)Nc2ccc(-c3nc4ccccc4[nH]3)cc2)c(F)c1F	0	-28	3	27*	-33	-12	5
O=[N+]([O-])c1cc([N+](=O)[O-])c2cc3ccccc3nc2c1	nt	3	nt	46*	nt	-176	12
COc1cc(OC)c(C2=NOC(C(=O)NCc3cccs3)C2)cc1Cl (stereo unspecified)	19	21	6	42*	21	-6	41*
O=c1[nH]c(/C=C/c2ccc(Br)cc2)nc2ccccc12	nt	-28	nt	1	nt	-169	nt
O=C(Nc1ccc(NC(=O)c2ccc([N+](=O)[O-])o2)cc1Cl)c1ccco1	nt	-15	nt	101*	nt	-173	27*
Cc1ccc2c(c1)C(=O)C(=O)N2CC1COc2ccccc2O1 (stereo unspecified)	nt	-8	nt	83*	nt	-37	9
Cc1cc(C)cc(NS(=O)(=O)c2ccc3[nH]cc(C(=O)NCc4ccco4)c(=O)c3c2)c1	66*	-2	64*	28*	0	31	29*
